16 compounds from ChEMBL document CHEMBL1961873, “Compounds: GSK PKIS; Assays: Nanosyn kinase panel” (2012) can be followed below.

Test [1] concerns the target Serine/threonine-protein kinase pim-2 (Homo sapiens) (UniProt Q9P1W9). As to conditions: at 1 µM.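 Note: each value is a mean of the inhibition measurements against the kinase.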
Test [2] deals with Serine/threonine-protein kinase pim-3 (Homo sapiens) (UniProt Q86V86). As to conditions: at 0.1 µM.
Test [3] shares this target. As to conditions: at 1 µM.
Test [4] addresses T1, MAP kinase-activated protein kinase 5 (Homo sapiens) (UniProt Q8IW41).
T1 sequence (whole entry): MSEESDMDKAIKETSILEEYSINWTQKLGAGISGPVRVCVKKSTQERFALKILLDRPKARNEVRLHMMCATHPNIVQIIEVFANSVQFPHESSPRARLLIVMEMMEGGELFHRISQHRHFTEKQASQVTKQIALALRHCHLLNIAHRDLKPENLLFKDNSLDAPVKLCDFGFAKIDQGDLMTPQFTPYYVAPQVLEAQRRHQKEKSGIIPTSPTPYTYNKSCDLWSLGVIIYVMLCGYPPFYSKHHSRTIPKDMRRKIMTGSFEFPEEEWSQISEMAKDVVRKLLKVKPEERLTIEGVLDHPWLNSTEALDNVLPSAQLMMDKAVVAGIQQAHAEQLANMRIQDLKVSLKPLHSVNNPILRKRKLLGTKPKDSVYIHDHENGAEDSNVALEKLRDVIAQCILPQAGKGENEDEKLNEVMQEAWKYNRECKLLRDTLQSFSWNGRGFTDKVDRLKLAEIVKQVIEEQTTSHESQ
As to conditions: at 0.1 µM.

Test [5] deals with T1, MAP kinase-activated protein kinase 5 (Homo sapiens). As to conditions: at 1 µM.
Test [6] has as its target Serine/threonine-protein kinase SIK1 (Homo sapiens) (UniProt P57059). As to conditions: at 0.1 µM.
Test [7] shares this target. The settings on record: at 1 µM.
Test [8] addresses Serine/threonine-protein kinase SIK2 (Homo sapiens) (UniProt Q9H0K1). As to conditions: at 0.1 µM.
Test [9] shares this target. As to conditions: at 1 µM.
For test [10], the target named is T2, Serine/threonine-protein kinase TBK1 (Homo sapiens) (UniProt Q9UHD2).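 Note: values are the mean TBK1 inhibition, taken from the GSK PKIS screening data.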
T2 sequence (whole entry): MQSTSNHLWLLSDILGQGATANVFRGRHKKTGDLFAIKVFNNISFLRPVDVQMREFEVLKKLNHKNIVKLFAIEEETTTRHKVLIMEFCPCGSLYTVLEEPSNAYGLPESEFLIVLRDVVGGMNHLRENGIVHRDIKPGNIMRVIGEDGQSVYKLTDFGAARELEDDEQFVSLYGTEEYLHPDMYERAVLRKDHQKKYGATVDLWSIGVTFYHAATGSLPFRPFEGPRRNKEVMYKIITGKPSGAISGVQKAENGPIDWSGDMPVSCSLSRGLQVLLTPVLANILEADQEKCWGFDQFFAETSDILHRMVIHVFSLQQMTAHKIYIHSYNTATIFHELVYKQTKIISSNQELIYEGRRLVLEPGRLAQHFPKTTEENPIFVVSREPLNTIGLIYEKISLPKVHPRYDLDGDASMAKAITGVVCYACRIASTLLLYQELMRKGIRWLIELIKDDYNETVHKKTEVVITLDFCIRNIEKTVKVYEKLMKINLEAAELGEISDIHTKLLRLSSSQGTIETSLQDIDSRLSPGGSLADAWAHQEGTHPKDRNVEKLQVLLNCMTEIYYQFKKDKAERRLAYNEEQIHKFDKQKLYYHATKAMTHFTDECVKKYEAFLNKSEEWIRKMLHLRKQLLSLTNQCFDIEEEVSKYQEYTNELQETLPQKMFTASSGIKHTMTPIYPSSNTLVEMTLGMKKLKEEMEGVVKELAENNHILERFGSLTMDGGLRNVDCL
As to conditions: at 0.1 µM.

What is called inhibition is the drop in the measured response relative to a control, in per cent.

Chain of Serine/threonine-protein kinase SIK1 (Homo sapiens) (P57059 whole entry): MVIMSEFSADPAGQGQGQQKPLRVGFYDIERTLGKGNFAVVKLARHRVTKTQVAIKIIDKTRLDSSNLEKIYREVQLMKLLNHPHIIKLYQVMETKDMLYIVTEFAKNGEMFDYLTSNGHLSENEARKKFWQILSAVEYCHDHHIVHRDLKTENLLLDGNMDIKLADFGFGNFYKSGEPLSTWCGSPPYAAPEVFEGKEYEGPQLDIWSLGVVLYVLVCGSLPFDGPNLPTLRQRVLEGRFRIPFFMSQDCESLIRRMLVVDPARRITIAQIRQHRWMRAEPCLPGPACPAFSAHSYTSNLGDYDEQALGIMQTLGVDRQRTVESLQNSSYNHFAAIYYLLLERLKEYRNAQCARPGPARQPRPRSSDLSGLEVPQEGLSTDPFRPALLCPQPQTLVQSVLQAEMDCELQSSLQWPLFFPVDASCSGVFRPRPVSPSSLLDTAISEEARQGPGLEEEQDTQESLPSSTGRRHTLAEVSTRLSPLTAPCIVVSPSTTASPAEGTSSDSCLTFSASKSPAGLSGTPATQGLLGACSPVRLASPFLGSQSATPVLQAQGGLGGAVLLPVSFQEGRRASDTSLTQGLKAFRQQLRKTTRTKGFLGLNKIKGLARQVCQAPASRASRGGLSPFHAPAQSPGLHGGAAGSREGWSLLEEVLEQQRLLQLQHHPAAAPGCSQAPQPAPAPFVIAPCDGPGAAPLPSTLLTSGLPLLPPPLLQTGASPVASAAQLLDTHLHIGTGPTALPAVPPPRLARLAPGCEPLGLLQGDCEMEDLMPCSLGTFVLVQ
Chain of Serine/threonine-protein kinase SIK2 (Homo sapiens) (Q9H0K1 whole entry, looked up): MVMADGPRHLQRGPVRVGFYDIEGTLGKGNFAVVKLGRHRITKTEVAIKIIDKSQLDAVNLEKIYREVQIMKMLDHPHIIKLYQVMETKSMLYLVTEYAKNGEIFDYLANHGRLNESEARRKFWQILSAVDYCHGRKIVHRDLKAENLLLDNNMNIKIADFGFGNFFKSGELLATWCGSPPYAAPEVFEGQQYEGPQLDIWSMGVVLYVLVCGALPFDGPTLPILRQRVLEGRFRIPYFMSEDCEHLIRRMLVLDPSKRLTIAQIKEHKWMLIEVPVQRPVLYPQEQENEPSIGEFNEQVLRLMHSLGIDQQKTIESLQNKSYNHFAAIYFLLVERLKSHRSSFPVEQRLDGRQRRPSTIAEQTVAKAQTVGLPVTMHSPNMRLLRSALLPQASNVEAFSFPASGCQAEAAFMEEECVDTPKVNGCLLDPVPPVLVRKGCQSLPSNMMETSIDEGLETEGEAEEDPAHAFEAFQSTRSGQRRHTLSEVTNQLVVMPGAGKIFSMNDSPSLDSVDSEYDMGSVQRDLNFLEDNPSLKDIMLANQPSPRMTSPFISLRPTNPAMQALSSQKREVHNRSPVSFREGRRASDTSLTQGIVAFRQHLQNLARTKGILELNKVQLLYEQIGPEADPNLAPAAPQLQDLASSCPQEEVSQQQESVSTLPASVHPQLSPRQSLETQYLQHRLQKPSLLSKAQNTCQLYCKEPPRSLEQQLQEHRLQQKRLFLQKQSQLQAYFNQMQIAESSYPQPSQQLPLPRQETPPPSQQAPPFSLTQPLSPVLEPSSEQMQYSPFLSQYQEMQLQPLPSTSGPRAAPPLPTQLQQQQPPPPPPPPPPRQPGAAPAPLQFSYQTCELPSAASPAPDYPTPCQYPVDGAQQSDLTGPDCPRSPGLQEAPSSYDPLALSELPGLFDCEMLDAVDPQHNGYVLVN
Chain of Serine/threonine-protein kinase pim-2 (Homo sapiens) (Q9P1W9 whole entry, looked up): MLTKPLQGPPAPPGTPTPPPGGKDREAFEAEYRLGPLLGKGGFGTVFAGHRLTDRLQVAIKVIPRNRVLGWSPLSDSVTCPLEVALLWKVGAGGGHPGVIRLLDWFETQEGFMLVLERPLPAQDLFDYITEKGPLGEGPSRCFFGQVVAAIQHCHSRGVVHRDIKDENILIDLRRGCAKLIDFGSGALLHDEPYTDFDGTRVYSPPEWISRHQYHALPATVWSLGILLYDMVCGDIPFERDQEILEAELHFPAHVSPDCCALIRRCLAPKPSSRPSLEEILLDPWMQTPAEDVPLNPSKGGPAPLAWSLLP

As to `CCc1cccc(NC(=O)Nc2ccc(Oc3ccc4nc(NC(=O)OC)[nH]c4c3)cc2)c1`, the inhibition is -0.24% in [1]; 1.1% in [2]; 3.52% in test [3]; 0.32% in [4]; 0.96% in test [5]; 2.06% in test [6]. In addition, the inhibition stood at 2.27% in test [7], 1.99% in test [8], 0.48% in test [9] and 0.31% in test [10].

`Cc1cc(O)cc(C)c1/C=C/c1cncc(-c2nn[nH]n2)c1`: the inhibition in test [1] was -2.91%; in test [2], -1.97%; in test [3], -0.67%; in [4], 1.58%; in test [5], 1.02%; in [6] it was 56.2%. Further, the inhibition amounted to 94.7% in test [7], 6.01% in [8], 53.7% in test [9] and 1.57% in test [10].

In the case of `CC(=O)Nc1cccc(C#Cc2cncnc2Nc2ccc(OCc3cccc(F)c3)c(Cl)c2)n1`, the inhibition in [1] was -0.75%; in [2] it was 5.22%; in [3], 9.04%; in test [4], 0.35%; in test [5] it was 2.24%; in test [6], -2.62%. The inhibition in test [7] is -1.96%; in test [8], -4.28%; in [9] it was -0.46%; in test [10], 1.99%.

On to `O=C(Nc1n[nH]c2nc(-c3ccco3)c(Br)cc12)C1CC1`, for which the inhibition in test [1] is 0.42%; in test [2] it was -1.42%; in test [3], -2.95%; in test [4], 0.87%; in test [5], 0.07%; in [6], 2.49%. The inhibition in test [7] was 5.66%; in test [8] it was 3.56%; in test [9], 5%; in test [10] it was 6.52%.

As to `NCc1ccc(-c2nc(-c3ccc(Cl)c(O)c3)c(-c3ccncc3)[nH]2)cc1`, the inhibition was 1.13% in [1]; -1.17% in test [2]; -0.73% in [3]; -0.17% in [4]; -1.34% in test [5]; 0.32% in [6]. The inhibition in test [7] is 3.96%; in [8], -0.81%; in [9], 8.19%; in test [10], -1.21%.

In the case of `Cc1ccc(NC(=O)c2ccnc(N3CCCC3)c2)cc1-c1ccc(C(=O)NCC2CC2)cc1`, the inhibition in [1] is -1.68%; in [2] it was -0.52%; in [3], 1.15%; in test [4], 1.02%; in test [5] it was 1.69%; in test [6], 1.07%. Further, the inhibition was 8.28% in test [7], 0.28% in test [8], 8.6% in [9] and 6.98% in test [10].

Regarding `CS(=O)(=O)CCNCc1nc(-c2ccc3ncnc(Nc4ccc(F)c(Cl)c4)c3c2)cs1`, the inhibition was -0.01% in test [1]; 0.66% in test [2]; 6.45% in test [3]; 0.35% in test [4]; 1.43% in [5]; 8.44% in test [6]. Also, the inhibition amounted to 8.78% in test [7], 3.22% in test [8], 2.57% in [9] and 1.85% in test [10].

Consider `COc1ccc2cc(-c3c(-c4ccncc4)nc(-c4ccc([S+](C)[O-])cc4)n3C)ccc2c1` (stereo not given), for which the inhibition is 0.99% in [1]; -1.77% in [2]; -3.85% in test [3]; 0.94% in test [4]; -0.4% in test [5]; 2.62% in [6]. Also, the inhibition in test [7] is 1.89%; in test [8], 0.52%; in test [9] it was 5.27%; in test [10], -2.09%.

With `CCn1c(-c2nonc2N)nc2cncc(C(=O)N3CCNCC3)c21`, the inhibition in test [1] was -0.88%; in test [2], 0.06%; in [3] it was 2.39%; in test [4], 2.77%; in [5] it was 2.41%; in [6], 4.86%. Further, the inhibition in [7] amounted to 14.2%; in test [8], 6%; in [9], 6.58%; in test [10], 6.79%.

With `Cn1cc(C=C2C(=O)Nc3cccnc32)c2ccccc21`, the inhibition in test [1] is 3.47%; in test [2], 0.47%; in [3], 11.5%; in test [4], 0.25%; in test [5] it was 1.48%; in test [6], -0.28%. The inhibition turned out to be 9.48% in [7], 2.86% in test [8], 4.37% in [9] and 2.42% in [10].

Consider `COc1cc2c(cc1Nc1nc(N3CCc4ccccc43)c3cc[nH]c3n1)N(C(=O)CN(C)C)CC2`, for which the inhibition in [1] is 0.38%; in [2] it was -0.4%; in [3], -1.08%; in [4] it was 0.04%; in test [5], -1.65%; in [6], 3.24%. Also, the inhibition was 7.48% in [7], 2.51% in test [8], -3.15% in test [9] and 0.22% in [10].

On to `CS(=O)(=O)CCNCc1ccc(-c2ccc3ncnc(Nc4ccc(OCc5ccccc5)c(Cl)c4)c3c2)o1`, for which the inhibition turned out to be 0.98% in [1]; 0.47% in [2]; 1.74% in test [3]; 0.46% in [4]; 0.34% in test [5]; 1.53% in [6]. For the same compound, the inhibition in [7] was 4.15%; in test [8] it was -3.07%; in test [9], -4.01%; in [10], 0.47%.

Regarding `NS(=O)(=O)c1cccc(-c2ccc3c(NC(=O)C4CC4)n[nH]c3c2)c1`, the inhibition in test [1] was 0.35%; in test [2], -1.61%; in test [3] it was 1.3%; in test [4] it was -0.5%; in test [5], 0.65%; in test [6], -8.4%. For the same compound, the inhibition in test [7] was -0.1%; in [8], -0.65%; in test [9], -7.23%; in test [10] it was 0.24%.

Take `Nc1nc(-c2ccccn2)c(-c2ccc3ncccc3n2)s1`: the inhibition stood at 0.01% in [1]; 0.6% in test [2]; 2.63% in test [3]; 1.31% in test [4]; 1.64% in test [5]; 4.91% in [6]. Also, the inhibition in test [7] is 3.52%; in test [8], 4.07%; in test [9], 4.74%; in test [10] it was 2.8%.

In the case of `CCCN1CCC(Oc2cc(Nc3nc(Nc4cccc(F)c4C(N)=O)c4cc[nH]c4n3)c(OC)cc2Cl)CC1`, the inhibition is 2.68% in test [1]; 1.54% in [2]; 10.5% in [3]; -0.3% in test [4]; -0.07% in test [5]; -0.37% in test [6]. In addition, the inhibition in [7] is 2.28%; in [8], -0.16%; in test [9], -0.62%; in test [10] it was -0.35%.

With `CCn1c(-c2nonc2N)nc2cncc(C(=O)N3CC[C@H](N)C3)c21`, the inhibition came to 48.2% in test [1]; 51.5% in [2]; 78.9% in test [3]; 1.81% in [4]; 2.26% in [5]; 5.73% in test [6]. Also, the inhibition in test [7] stood at 9.11%; in test [8] it was 4.34%; in test [9], 10.1%; in test [10], 3.11%.
